Screen size: about 5,500 compounds; about 2,000 (36%) were called active. Roughly 18% stayed inconclusive and do not appear here. No stated cut-off is given here; in the data, active means normalized growth mostly below about 0.91 (no sharp cut-off); inconclusive means no clear call, values can overlap the other calls; inactive means mostly above about 0.92. The list shows a part of the results.
Experiment: chemical genetic growth profiling, strain panel (AID 1159580);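 further: tested at 20 µM; growth read once vehicle control cultures reached saturation at 30 °C; 1 = growth at the plate median or of vehicle wells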
Conditions: S. cerevisiae deletion strains, growth OD
[1] = locus YAL021C, strain ccr4, stronger effect = lower value
[2] = locus YAL026C, strain drs2, stronger effect = lower value
[3] = locus YAL030W, strain snc1, stronger effect = lower value
[4] = locus YBL061C, strain skt5, stronger effect = lower value
[5] = locus YBR009C, strain hhf1, stronger effect = lower value
[6] = locus YBR023C, strain chs3, stronger effect = lower value
[7] = locus YBR171W, strain sec66, stronger effect = lower value
[8] = locus YBR231C, strain swc5, stronger effect = lower value
[9] = locus YBR279W, strain paf1, stronger effect = lower value
[10] = locus YCL011C, strain gbp2, stronger effect = lower value
[11] = locus YCL016C, strain dcc1, stronger effect = lower value
[12] = locus YCL069W, strain vba3, stronger effect = lower value
[13] = locus YCR088W, strain abp1, stronger effect = lower value
[14] = locus YDL005C, strain med2, stronger effect = lower value
[15] = locus YDL040C, strain nat1, stronger effect = lower value
[16] = locus YDR001C, strain nth1, stronger effect = lower value
[17] = locus YDR069C, strain doa4, stronger effect = lower value
[18] = locus YDR137W, strain rgp1, stronger effect = lower value
[19] = locus YDR159W, strain sac3, stronger effect = lower value
[20] = locus YDR297W, strain sur2, stronger effect = lower value
[21] = locus YDR334W, strain swr1, stronger effect = lower value
[22] = locus YDR335W, strain msn5, stronger effect = lower value
[23] = locus YDR392W, strain spt3, stronger effect = lower value
[24] = locus YEL003W, strain gim4, stronger effect = lower value
[25] = locus YEL037C, strain rad23, stronger effect = lower value
[26] = locus YEL061C, strain CIN8 (second series), stronger effect = lower value
[27] = locus YER015W, strain faa2, stronger effect = lower value
[28] = locus YER016W, strain bim1, stronger effect = lower value
[29] = locus YER111C, strain swi4, stronger effect = lower value
[30] = locus YER155C, strain BEM2 (second series), stronger effect = lower value
[31] = locus YFR010W, strain ubp6, stronger effect = lower value
[32] = locus YGL167C, strain pmr1, stronger effect = lower value
[33] = locus YGL173C, strain kem1, stronger effect = lower value
[34] = locus YGL227W, strain vid30, stronger effect = lower value
[35] = locus YGL240W, strain doc1, stronger effect = lower value
[36] = locus YGL253W, strain hxk2, stronger effect = lower value
[37] = locus YHR013C, strain ard1, stronger effect = lower value
[38] = locus YHR027C, strain rpn1, stronger effect = lower value
[39] = locus YHR142W, strain chs7, stronger effect = lower value
[40] = locus YJL092W, strain hpr5, stronger effect = lower value
[41] = locus YJL095W, strain BCK1 (second series), stronger effect = lower value
[42] = locus YJL115W, strain asf1, stronger effect = lower value
[43] = locus YJL129C, strain trk1, stronger effect = lower value
[44] = locus YJL154C, strain vps35, stronger effect = lower value
[45] = locus YJL164C, strain tpk1, stronger effect = lower value
[46] = locus YJL166W, strain qcr8, stronger effect = lower value
[47] = locus YKL160W, strain elf1, stronger effect = lower value
[48] = locus YKR026C, strain gcn3, stronger effect = lower value
[49] = locus YKR091W, strain srl3, stronger effect = lower value
[50] = locus YLL001W, strain dnm1, stronger effect = lower value
[51] = locus YLL026W, stronger effect = lower value
[52] = locus YLL041C, strain sdh2, stronger effect = lower value
[53] = locus YLR027C, strain aat2, stronger effect = lower value
[54] = locus YLR221C, strain rsa3, stronger effect = lower value
[55] = locus YLR258W, strain gsy2, stronger effect = lower value
[56] = locus YLR262C, strain YPT6 (second series), stronger effect = lower value
[57] = locus YLR320W, strain mms22, stronger effect = lower value
[58] = locus YLR342W, strain FKS1, stronger effect = lower value
[59] = locus YLR357W, strain rsc2, stronger effect = lower value
[60] = locus YLR370C, strain arc18, stronger effect = lower value
[61] = locus YLR384C, strain iki3, stronger effect = lower value
[62] = locus YML120C, strain ndi1, stronger effect = lower value
[63] = locus YMR058W, strain fet3, stronger effect = lower value
[64] = locus YMR125W, strain sto1, stronger effect = lower value
[65] = locus YMR129W, stronger effect = lower value
[66] = locus YMR205C, strain PFK2, stronger effect = lower value
[67] = locus YMR231W, strain pep5, stronger effect = lower value
[68] = locus YNL071W, strain lat1, stronger effect = lower value
[69] = locus YNL209W, strain ssb2, stronger effect = lower value
[70] = locus YNL248C, strain rpa49, stronger effect = lower value
[71] = locus YNL322C, strain KRE1 (second series), stronger effect = lower value
[72] = locus YNR049C, strain mso1, stronger effect = lower value
[73] = locus YOR001W, strain rrp6, stronger effect = lower value
[74] = locus YOR070C, strain gyp1, stronger effect = lower value
[75] = locus YOR080W, strain dia2, stronger effect = lower value
[76] = locus YOR083W, strain WHI5, stronger effect = lower value
[77] = locus YOR106W, strain vam3, stronger effect = lower value
[78] = locus YOR265W, strain rbl2, stronger effect = lower value
[79] = locus YOR270C, strain vph1, stronger effect = lower value
[80] = locus YOR290C, strain snf2, stronger effect = lower value
[81] = locus YPL051W, strain arl3, stronger effect = lower value
[82] = locus YPL078C, strain atp4, stronger effect = lower value
[83] = locus YPL106C, strain sse1, stronger effect = lower value
[84] = locus YPL240C, strain hsp82, stronger effect = lower value

Measured: normalized growth

Cc1ccc2c(Cl)cc(Cl)c(O)c2n1
inactive: [1] 0.998 | [2] 1.02 | [3] 1.01 | [4] 1.02 | [5] 1.02 | [6] 1.02 | [7] 1.04 | [8] 1.03 | [9] 1.02 | [10] 1.01 | [11] 1.02 | [12] 1.01 | [13] 1.02 | [14] 1.02 | [15] 1.02 | [16] 1.02 | [17] 1.03 | [18] 1.06 | [19] 1.02 | locus YDR195W, strain ref2 0.987 | [20] 1.02 | [21] 1.02 | [22] 1.01 | [23] 1.02 | [24] 1.01 | [25] 1.02 | [26] 1.01 | [27] 1.01 | [28] 1.02 | [29] 1.02 | [30] 1.02 | [31] 1.01 | [32] 1.03 | [33] 1.02 | [34] 1.05 | [35] 1.02 | [36] 1.01 | [37] 1.04 | [38] 1.02 | [39] 1.03 | [40] 1.02 | [41] 1.04 | [42] 1.03 | [43] 1.02 | [44] 1.02 | [45] 1.02 | [46] 1.04 | locus YJL187C, strain SWE1, stronger effect = lower value 0.999 | [47] 1.02 | [48] 1.02 | [49] 1.02 | [50] 1.02 | [51] 0.999 | [52] 1.03 | [53] 1.02 | [54] 1.01 | [55] 1.02 | [56] 1 | [57] 1.03 | [58] 1.05 | [59] 1.04 | [60] 1.02 | [61] 1.03 | [62] 1 | [63] 1.01 | [64] 1.02 | [65] 1.01 | [66] 1.02 | [67] 1.02 | [68] 1.01 | [69] 1.01 | [70] 1.01 | [71] 1.03 | [72] 1.03 | [73] 1.02 | [74] 1.03 | [75] 1.02 | [76] 1.03 | [77] 1.01 | [78] 1.01 | [79] 1.02 | [80] 1.03 | [81] 1.01 | [82] 1.01 | [83] 1 | [84] 1.01

Oc1c(I)cc(Cl)c2cccnc12
active: [1] 0.0783 | [2] 0.0852 | [3] 0.074 | [4] 0.0782 | [5] 0.0791 | [6] 0.0818 | [7] 0.115 | [8] 0.0829 | [9] 0.0782 | [10] 0.0716 | [11] 0.0859 | locus YCL061C, strain MRC1, stronger effect = lower value 0.0889 | [12] 0.0861 | [13] 0.0839 | [14] 0.0947 | [15] 0.0731 | [16] 0.0804 | [17] 0.0805 | [18] 0.12 | [19] 0.115 | locus YDR195W, strain ref2 0.156 | [20] 0.074 | [21] 0.0896 | [22] 0.0873 | [23] 0.119 | [24] 0.0685 | [25] 0.0804 | [26] 0.0788 | [27] 0.0769 | [28] 0.0802 | [29] 0.103 | [30] 0.127 | [31] 0.0904 | [32] 0.0969 | [33] 0.088 | [34] 0.0887 | [35] 0.104 | [36] 0.0777 | [37] 0.139 | [38] 0.0784 | locus YHR030C, strain SLT2, stronger effect = lower value 0.148 | locus YHR079C, strain IRE1, stronger effect = lower value 0.134 | [39] 0.104 | [40] 0.0829 | [41] 0.0763 | locus YJL095W, strain BCK1, stronger effect = lower value 0.127 | [42] 0.101 | [43] 0.102 | [44] 0.0859 | [45] 0.0769 | [46] 0.0785 | locus YJR066W, strain TOR1, stronger effect = lower value 0.00414 | [47] 0.0922 | [48] 0.0898 | [49] 0.0766 | [50] 0.0857 | [51] 0.0726 | [52] 0.0731 | [53] 0.071 | locus YLR113W, strain HOG1, stronger effect = lower value 0.163 | [54] 0.0761 | [55] 0.0743 | [56] 0.0974 | [57] 0.0998 | [58] 0.0803 | [59] 0.172 | [60] 0.0859 | [61] 0.0798 | [62] 0.0749 | [63] 0.0885 | [64] 0.106 | [65] 0.0728 | [66] 0.11 | [67] 0.0867 | [68] 0.0765 | locus YNL183C, strain NPR1, stronger effect = lower value 0.00429 | [69] 0.076 | [70] 0.104 | [71] 0.0819 | [72] 0.0835 | [73] 0.0849 | [74] 0.106 | [75] 0.0874 | [76] 0.0797 | [77] 0.0829 | locus YOR231W, strain MKK1, stronger effect = lower value 0.122 | [78] 0.072 | [79] 0.139 | [80] 0.0977 | [81] 0.0807 | [82] 0.0919 | [83] 0.139 | [84] 0.0779 | locus YPL256C, strain CLN2, stronger effect = lower value 0.143
